Each structure is given as a SMILES string. About 250 (13%) of roughly 1,900 compounds were called active. About 4% were inconclusive and are not listed.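 The calls were made as follows: active = fitted curve reaches 40% rescue activity at or below the top valid dose, in every test run; inconclusive = test runs disagree, some active and some inactive; inactive = every run misses the threshold or moves the wrong way.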 Not all results are given here. Entries with a potency or affinity are not part of this list.

The assay in a line: rescue of simvastatin-induced ATP loss – cell-based, C2C12 myotubes, ATP luminescence, cherry pick, dose response (AID 624405).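 Also: myotubes are challenged with simvastatin at 10 µM to lower ATP.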 The settings on record: 48 h, scaled: DMSO wells 0, geranylgeraniol wells 100; series mostly up to 19.5 µM; rescue activity (ATP increase): at the top concentration.
For `CN1CCN(C2=Cc3ccccc3Sc3cc(F)ccc32)CC1`, the “rescue activity (ATP increase)” value was -37.4% (inactive).
The figure for `Cc1noc(C)c1S(=O)(=O)Nc1ccc2c(c1)CC(=O)N([C@H](C)CO)C[C@@H](C)[C@@H](CN(C)Cc1ccc(Cl)c(Cl)c1)O2` is 25.4% [at 21 µM] (inactive); for `Cc1noc(C)c1S(=O)(=O)Nc1ccc2c(c1)CC(=O)N([C@H](C)CO)C[C@H](C)[C@@H](CN(C)Cc1ccc(Cl)c(Cl)c1)O2` it is 31.6% (inactive); for `Cc1noc(C)c1S(=O)(=O)Nc1ccc2c(c1)CC(=O)N([C@H](C)CO)C[C@@H](C)[C@H](CN(C)Cc1ccc(Cl)c(Cl)c1)O2` it is 37.4% (inactive).
With `Cc1noc(C)c1S(=O)(=O)Nc1ccc2c(c1)CC(=O)N([C@@H](C)CO)C[C@@H](C)[C@H](CN(C)Cc1ccc(-c3ccccc3)cc1)O2` the figure was 27.5% (inactive); with `Cc1noc(C)c1S(=O)(=O)Nc1ccc2c(c1)CC(=O)N([C@H](C)CO)C[C@@H](C)[C@@H](CN(C)Cc1ccc(C(F)(F)F)cc1)O2`, 27.1% (inactive); with `Cc1noc(C)c1S(=O)(=O)Nc1ccc2c(c1)CC(=O)N([C@@H](C)CO)C[C@H](C)[C@@H](CN(C)Cc1ccc(Cl)c(Cl)c1)O2`, -10.4% [at 21 µM] (inactive).
`C/C=C/c1ccc2c(c1)O[C@@H](CN(C)C(=O)NC1CCCCC1)[C@@H](C)CN([C@@H](C)CO)S2(=O)=O`: the “rescue activity (ATP increase)” value is 1.41% (inactive).
As to `O=C(O)CC(c1ccccc1)n1cccc1` (stereo unspecified), the “rescue activity (ATP increase)” value was -17% (inactive).
Turning to `O=C(CN1CCN(C(=O)c2ccco2)CC1)Nc1cc(C(F)(F)F)ccc1Cl`, the “rescue activity (ATP increase)” value was 12.5% (inactive).
With `COc1ccc(NC(=O)Nc2ccc3c(c2)C(=O)N([C@H](C)CO)C[C@H](C)[C@H](CN(C)Cc2ccc(C(F)(F)F)cc2)OCCCC[C@@H](C)O3)cc1` the figure was 22.8% (inactive).
Regarding `CCn1ncc(Br)c1C(=O)Nc1cc(C(=O)OC)ccc1C(=O)OC`, the “rescue activity (ATP increase)” value was 7.32% (inactive).
The figure for `O=C(C[C@@H]1CC[C@H]2[C@@H](COC[C@@H](O)CN2Cc2ccc(Oc3ccccc3)cc2)O1)Nc1nccs1` is 15.2% (inactive); for `O=C(C[C@H]1CC[C@H]2[C@@H](COC[C@H](O)CN2Cc2ccc(Oc3ccccc3)cc2)O1)N1CCCCC1` it is -0.632% (inactive); for `O=C(C[C@@H]1CC[C@@H]2[C@H](COC[C@H](O)CN2Cc2ccc(C(F)(F)F)cc2)O1)NCCc1ccccc1` it is 3.36% (inactive).
With `O=C(C[C@H]1CC[C@H]2[C@@H](COC[C@@H](O)CN2Cc2ccc(Oc3ccccc3)cc2)O1)N1CCCCC1` the figure was -0.333% (inactive); with `CC(C)NC(=O)Nc1cccc2c1O[C@H](CN(C)Cc1ccc(-c3ccccc3)cc1)[C@@H](C)CN([C@@H](C)CO)C2=O`, 15.1% (inactive).
The figure for `Cc1ccc(S(=O)(=O)NCCN=C(CN2CCCC2)NS(=O)(=O)c2ccc(C)cc2)cc1` is 10.6% (inactive); for `CC(=O)OC1CC(n2ccc(NC(=O)c3ccccc3)nc2=O)OC1CO` (stereo unspecified) it is 11.3% (inactive); for `COc1ccc2oc(=O)cc(CN3CCN(Cc4ccc(OC)c(OC)c4OC)CC3)c2c1` it is -43.4% (inactive).
Consider `C[C@@H]1CN([C@@H](C)CO)C(=O)Cc2cc(N(C)C)ccc2O[C@H]1CN(C)Cc1ccc2c(c1)OCO2`, for which the “rescue activity (ATP increase)” value is 16.1% (inactive).
For `O=c1c2ccccc2ncn1Cc1nc2ccccc2s1`, the “rescue activity (ATP increase)” value was -11.5% (inactive).
Turning to `COc1ccc(Cc2nc(C(=O)Nc3ccc(OC)cc3)cs2)cc1`, the “rescue activity (ATP increase)” value was 4.07% (inactive).
The figure for `C[C@@H]1CCCCO[C@@H](CN(C)C(=O)Nc2cccc3ccccc23)[C@@H](C)CN([C@@H](C)CO)C(=O)c2cc(NS(=O)(=O)c3ccc(Cl)cc3)ccc2O1` is 3.78% [at 21 µM] (inactive); for `COc1cccc(C#Cc2ccc3c(c2)O[C@H](CN(C)C(=O)c2ccccn2)[C@H](C)CN([C@H](C)CO)S3(=O)=O)c1` it is -0.261% (inactive).
The figure for `Cc1ccc(S(=O)(=O)N(C)c2ccc(C(=O)O)cc2)cc1` is -15.7% (inactive).
The figure for `CCC1(C)Cc2c(sc3nc(NN)n(C)c(=O)c23)CO1` (stereo unspecified) is 30.3% [at 10 µM] (inactive).
For the compound `C[C@H]1CN([C@@H](C)CO)C(=O)c2cc(C3=CCCCC3)cnc2O[C@H]1CN(C)Cc1ccccc1F`, the “rescue activity (ATP increase)” value was 16.7% (inactive).
The figure for `C[C@@H]1CN([C@@H](C)CO)C(=O)c2cc(C#CC3CCCCC3)cnc2O[C@H]1CN(C)S(=O)(=O)c1ccc(F)cc1` is 14.9% (inactive); for `C[C@@H]1CN([C@H](C)CO)C(=O)Cc2cc(NC(=O)CCCCCC(=O)Nc3ccccc3N)ccc2O[C@H]1CN(C)Cc1ccc(Oc2ccccc2)cc1` it is 35.7% (inactive); for `C[C@H]1CN([C@@H](C)CO)C(=O)Cc2cc(NC(=O)CCCCCC(=O)Nc3ccccc3N)ccc2O[C@@H]1CN(C)Cc1ccc(Oc2ccccc2)cc1` it is 37.8% [at 21 µM] (inactive).
With `O=C(c1ccco1)N(Cc1ccco1)c1ccc(O)cc1` the figure was 21.1% (inactive); with `C[C@H]1CCCCO[C@H](CN(C)S(=O)(=O)c2ccc(Cl)cc2)[C@@H](C)CN([C@@H](C)CO)C(=O)c2cc(NS(C)(=O)=O)ccc2O1`, 9.53% (inactive).
The figure for `COCCNC(=O)CSc1nc2ccccc2c2nc(C)nn12` is -16.7% (inactive).
Take `C[C@H](CO)N1C[C@H](C)[C@@H](CN(C)Cc2ccc(-c3ccccc3)cc2)Oc2ccc(NC(=O)Cn3cnnn3)cc2CC1=O`: the “rescue activity (ATP increase)” value was 20.2% (inactive).
The figure for `C[C@@H]1CN([C@@H](C)CO)C(=O)c2cc(C#Cc3ccc(F)cc3)cnc2O[C@H]1CN(C)C(=O)c1ccccc1F` is 26.9% (inactive); for `COc1ccc(S(=O)(=O)Nc2ccc3c(c2)C(=O)N([C@H](C)CO)C[C@H](C)[C@H](CN(C)Cc2ccc(Cl)c(Cl)c2)OCCCC[C@@H](C)O3)cc1` it is 33.4% (inactive); for `CN1C(=O)c2cc(NC(=O)c3cscn3)ccc2OC[C@H]2O[C@H](CC(=O)NCc3ccc(Cl)c(Cl)c3)CC[C@H]21` it is 22.7% (inactive).
On to `COc1ccc(S(=O)(=O)Nc2ccc3c(c2)CC(=O)N([C@H](C)CO)C[C@@H](C)[C@H](CN(C)Cc2ccc(Cl)c(Cl)c2)O3)cc1`, for which the “rescue activity (ATP increase)” value was 38.2% [at 21 µM] (inactive).
The figure for `CC(C)(Oc1ccc(Cl)cc1)C(=O)NCc1ccco1` is -10.1% (inactive); for `CN1CCN(c2ccc(NC(=S)NC(=O)c3cccc4c(Br)cccc34)cc2)CC1` it is 12.4% (inactive).
With `C[C@@H]1CCCCO[C@@H](CN(C)C(=O)Nc2ccc(C(F)(F)F)cc2)[C@H](C)CN([C@@H](C)CO)C(=O)c2cc(NC(=O)c3ccccc3)ccc2O1` the figure was 4.74% (inactive); with `Cc1ccc(S(=O)(=O)N(C)C[C@H]2Oc3ccc(NC(=O)Cc4ccccc4)cc3CC(=O)N([C@@H](C)CO)C[C@@H]2C)cc1`, 10.6% (inactive); with `C[C@@H]1CCCCO[C@H](CN(C)S(=O)(=O)c2ccc(Cl)cc2)[C@@H](C)CN([C@@H](C)CO)C(=O)c2cc(NS(C)(=O)=O)ccc2O1`, 17.1% (inactive).
Take `COc1ccc(C(=O)c2ccc(OC)cc2O)c(O)c1`: the “rescue activity (ATP increase)” value was -31.7% (inactive).
With `C[C@H]1CN([C@@H](C)CO)C(=O)Cc2cc(NC(=O)CCCCCC(=O)Nc3ccccc3N)ccc2O[C@@H]1CN(C)Cc1ccc(C(F)(F)F)cc1` the figure was 26.4% [at 16 µM] (inactive); with `C[C@H](CO)N1C[C@H](C)[C@H](CN(C)Cc2ccc(C(F)(F)F)cc2)Oc2ccc(NC(=O)CCCCCC(=O)Nc3ccccc3N)cc2CC1=O`, 4.41% (inactive); with `Cc1onc(-c2ccccc2)c1C(=O)OCC(=O)Nc1ccc2c(c1)OCO2`, 11.4% (inactive).
With `Cc1ccc(NC(=O)C(=S)NCc2ccco2)cc1` the figure was -12.1% (inactive); with `FC(F)(F)c1cccc(-c2nnc(-c3ccccc3)c(N3CCOCC3)n2)c1`, -100% (inactive); with `Cc1ccc(Nc2cc(=O)[nH]c(=O)[nH]2)c(C)c1`, 3.31% (inactive).
With `COCC(=O)N1C[C@H]2[C@@H](c3ccccc31)[C@@H](CO)N2Cc1ccc(OC)cc1` the figure was -32.2% (inactive); with `CCCNC(=O)N(C)C[C@@H]1Oc2cc(-c3ccccc3)ccc2S(=O)(=O)N([C@@H](C)CO)C[C@@H]1C`, -7.2% (inactive); with `CC(C)NC(=O)Nc1ccc2c(c1)C(=O)N([C@@H](C)CO)C[C@H](C)[C@H](CN(C)Cc1ccccc1)O2`, 7.77% (inactive).
Consider `COc1ccc2cc(C(=O)O)n(CC(=O)c3ccccc3)c2c1`, for which the “rescue activity (ATP increase)” value was 25.9% (inactive).
With `COc1ccc(NC(=O)CSc2nnc(-c3ccccc3Cl)n2Cc2ccco2)c(OC)c1` the figure was 13.5% (inactive); with `CCC(CC)C(=O)c1c[nH]c(C(=O)NCC2CCCO2)c1` (stereo unspecified), 8.18% (inactive); with `CN1C[C@H]2[C@@H](c3ccccc31)[C@H](CO)N2Cc1ccccc1`, 1.69% (inactive).
Take `O=C(c1ccc(F)cc1)N1CCC(N2CCCCCC2)CC1`: the “rescue activity (ATP increase)” value was -15.7% (inactive).
The figure for `CC(C)c1ccc(NS(=O)(=O)c2ccc(-n3cccn3)cc2)cc1` is 7.18% (inactive); for `CCc1cccc(NS(=O)(=O)c2ccc(-n3cccn3)cc2)c1` it is 37.6% (inactive).
With `Cc1ccc(C)c(NS(=O)(=O)c2ccc(-n3cccn3)cc2)c1` the figure was 31.4% (inactive); with `Cc1ccc(NS(=O)(=O)c2ccc(-n3cccn3)cc2)cc1Cl`, 17.5% (inactive); with `COc1ccc(C#Cc2cnc3c(c2)C(=O)N([C@H](C)CO)C[C@H](C)[C@@H](CN(C)C(=O)Nc2cccc(OC)c2)O3)cc1`, 32.5% (inactive).
The figure for `COc1cc(C(=O)OCCN2CCOCC2)ccc1O` is 0.799% (inactive); for `C[C@@H]1CN([C@@H](C)CO)C(=O)c2cccc(NC(=O)C3CCCCC3)c2O[C@@H]1CN(C)S(=O)(=O)c1ccc(Cl)cc1` it is 6.54% (inactive).
In the case of `C[C@H](CO)N1C[C@H](C)[C@H](CN(C)S(C)(=O)=O)OCCCC[C@H](C)Oc2ccc(NS(=O)(=O)c3ccc(F)cc3)cc2C1=O`, the “rescue activity (ATP increase)” value was 20% (inactive).
On to `COc1ccc(-c2cnc3c(c2)C(=O)N([C@H](C)CO)C[C@H](C)[C@H](CN(C)S(=O)(=O)c2ccc(F)cc2)O3)cc1`, for which the “rescue activity (ATP increase)” value was 22.4% (inactive).
The figure for `Cc1[nH]nc2c1C(c1ccsc1)C(C#N)=C(N)O2` (stereo unspecified) is 15.8% (inactive).
The figure for `OC[C@H]1[C@H]2c3ccccc3NC[C@H]2N1Cc1ccccc1Cl` is -8.25% (inactive); for `CCC(CC)C(=O)Nc1cccc(/C(C)=N/NC(=O)c2ccccc2Cl)c1` it is -38.2% (inactive); for `COc1cc(OC)cc(C(=O)Nc2ccccc2C(=O)N2CCCC2)c1` it is 4.03% (inactive).
The figure for `O=C(NCc1ccncc1)Nc1ccccc1Cl` is 3.84% (inactive).
Regarding `C[C@@H]1CN([C@@H](C)CO)C(=O)Cc2cc(NS(=O)(=O)c3ccc(Cl)cc3)ccc2O[C@@H]1CN(C)Cc1ccc(C(F)(F)F)cc1`, the “rescue activity (ATP increase)” value is 7.12% (inactive).
As for `C[C@@H]1CN([C@@H](C)CO)C(=O)c2cccc(NS(=O)(=O)c3ccccc3)c2O[C@@H]1CN(C)S(=O)(=O)c1cccs1`, the “rescue activity (ATP increase)” value is 25.9% (inactive).
Turning to `O=C(Cn1cnc2c(nnn2Cc2ccc(F)cc2)c1=O)NC1CCCC1`, the “rescue activity (ATP increase)” value was -82.2% [at 10 µM] (inactive).

(Values after PubChem BioAssay AID624405 (Broad Institute, 2012).)
